Results on 13 compounds are retold here after PubChem BioAssay (NCI).

Test systems include HCT-15 colon; HT29 colon; SNB-75 CNS; SNB-19 CNS; U251 CNS; PC-3 prostate; SK-MEL-5 melanoma; UACC-62 melanoma; LOX IMVI melanoma; SK-MEL-28 melanoma.
Common to all, as to test: NCI-60 one-dose screen, 48 h (100 = growth as untreated, 0 = no growth, -100 = all killed)
Common to all, as to conditions: 10 µM unless noted

About 83,000 compounds went through this panel and 20% of them were active in at least one assay; those are over-represented in the sample as a whole.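 Method: cells in 96-well plates; compound added at one concentration; 48 h incubation; percent growth measured; values under 10 scored active.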 A number with no mark means an inactive call. Calls of active or inactive are those of the source.

For the compound `CC(C)C[C@H](NC(=O)[C@@H]1CCCCCCCCCCC(=O)N[C@@H](CC(=O)N2CCC[C@@H]2C2CCCC2)C(=O)N1)B(O)O`, the growth was -36.7% (active) with HCT-15 colon; -18% (active) with HT29 colon; -77% (active) in the experiment with SNB-75 CNS; 6.18% (active) in the experiment with SNB-19 CNS; -50.7% (active) in the experiment on U251 CNS; 8.18% (active) in the experiment on PC-3 prostate. In addition, the growth in the experiment with SK-MEL-5 melanoma is -92% (active); with UACC-62 melanoma, -86.8% (active); in the experiment with LOX IMVI melanoma, -93.3% (active); with SK-MEL-28 melanoma, -5.72% (active).
Regarding `COc1ccc(NC(=O)N/N=C/c2c[nH]c3ccccc23)cc1`, the growth is 26.2% with HCT-15 colon; 2.49% (active) in the experiment on HT29 colon; 19.6% in the experiment on SNB-75 CNS; 47.3% in the experiment on SNB-19 CNS; 28.3% in the experiment on U251 CNS; 48.7% with PC-3 prostate. Besides, the growth is 20.5% in the experiment on SK-MEL-5 melanoma, 25.5% in the experiment on UACC-62 melanoma, 28% in the experiment with LOX IMVI melanoma and 67.9% with SK-MEL-28 melanoma.
`Cc1nc(N)ncc1-c1ccc2ncnc(N3CCc4cc(F)c(Cl)cc43)c2c1`: the growth in the experiment with HCT-15 colon is 55.5%; in the experiment with HT29 colon, 67.2%; in the experiment on SNB-75 CNS, 15.7%; in the experiment with SNB-19 CNS, 68.3%; in the experiment on U251 CNS it was 67%; in the experiment with PC-3 prostate, 54.4%. In addition, the growth in the experiment with SK-MEL-5 melanoma is 77.1%; in the experiment with UACC-62 melanoma, 71.8%; with LOX IMVI melanoma, 60.9%; with SK-MEL-28 melanoma it was 107%.
As to `Cn1cc(-c2cc(N)n3nc(-c4c[nH]c5ccccc45)cc3n2)c2cc(Br)ccc21`, the growth is -76.6% (active) with HCT-15 colon; -52% (active) with HT29 colon; -47.7% (active) with SNB-75 CNS; -85.9% (active) with SNB-19 CNS; -95.2% (active) in the experiment with U251 CNS; -42.7% (active) in the experiment on PC-3 prostate. For the same compound, the growth in the experiment on SK-MEL-5 melanoma was -94.5% (active); with UACC-62 melanoma, -69.4% (active); with LOX IMVI melanoma, -79.3% (active); in the experiment on SK-MEL-28 melanoma, -59.1% (active).
With `COc1ccc(-c2cc(C(=O)N=Nc3c(O)[nH]c4ccc(Cl)cc34)c3ccccc3n2)cc1`, the growth is -42.2% (active) with HCT-15 colon; -17.3% (active) with HT29 colon; 62.9% in the experiment on SNB-75 CNS; 23.5% with SNB-19 CNS; -64.1% (active) in the experiment with U251 CNS; 48% in the experiment with PC-3 prostate. Besides, the growth with SK-MEL-5 melanoma is 93%; in the experiment on UACC-62 melanoma, 73.2%; in the experiment with LOX IMVI melanoma, -29.8% (active); with SK-MEL-28 melanoma it was -6.34% (active).
Consider `NCCCCn1c(SCCc2c[nH]c3ccccc23)nnc1-c1ccc2ccccc2n1`, for which the growth was -1.2% (active) with HCT-15 colon; -45.3% (active) in the experiment with HT29 colon; 0.128% (active) in the experiment with SNB-75 CNS; 18.6% in the experiment on SNB-19 CNS; -84.8% (active) in the experiment with U251 CNS; 2.82% (active) in the experiment on PC-3 prostate. Besides, the growth with SK-MEL-5 melanoma was -99.4% (active); with UACC-62 melanoma it was -88.5% (active); in the experiment on LOX IMVI melanoma it was -95.6% (active); in the experiment on SK-MEL-28 melanoma it was -97.4% (active).
Regarding `CN(C)c1nc(NCCNS(=O)(=O)c2ccc(C3=Nc4c(N)nc(N)nc4NC(c4ccc(C(F)(F)F)cc4)C3)cc2)nc(N2CCOCC2)n1` (stereo not given), the growth was 53.6% in the experiment on HCT-15 colon; 9.6% (active) in the experiment with HT29 colon; 46% with SNB-75 CNS; 49% with SNB-19 CNS; 26.6% in the experiment with U251 CNS; 24.2% in the experiment on PC-3 prostate. The growth was 25.5% with SK-MEL-5 melanoma, 51.5% in the experiment on UACC-62 melanoma, 0.0978% (active) in the experiment with LOX IMVI melanoma and 57.4% in the experiment with SK-MEL-28 melanoma.
On to `O=C(Nc1ccc(-c2ccc3c(c2)NC(=O)/C3=C\c2ccc[nH]2)cc1)Nc1ccc(Cl)c(C(F)(F)F)c1`, for which the growth was 26.5% with HCT-15 colon; 17.4% in the experiment with HT29 colon; 38.5% in the experiment with SNB-75 CNS; 72.9% with SNB-19 CNS; 37.9% in the experiment with U251 CNS; 39.5% in the experiment with PC-3 prostate. The growth in the experiment with SK-MEL-5 melanoma was 49.3%; with UACC-62 melanoma, 31.7%; in the experiment with LOX IMVI melanoma it was 46.9%; in the experiment with SK-MEL-28 melanoma it was 47.7%.
As to `NS(=O)(=O)c1cccc(Nc2nc(SCC(=O)c3ccc(F)cc3)nc3ccccc23)c1`, the growth was 8.07% (active) in the experiment with HCT-15 colon; 18.3% with HT29 colon; 28.3% with SNB-75 CNS; 11.9% with SNB-19 CNS; -12% (active) with U251 CNS; 16.6% with PC-3 prostate. The growth in the experiment with SK-MEL-5 melanoma is -29.1% (active); in the experiment on UACC-62 melanoma it was -49.8% (active); in the experiment on LOX IMVI melanoma, -44.6% (active); in the experiment on SK-MEL-28 melanoma, 26.8%.
Take `CCCSc1nnc(-c2c(C)nc3sccn23)o1`: the growth with HCT-15 colon is 65.8%; in the experiment on HT29 colon, 101%; with SNB-75 CNS it was 91.5%; in the experiment with SNB-19 CNS, 81.2%; in the experiment on U251 CNS, 87.5%; with PC-3 prostate, 86.6%. For the same compound, the growth in the experiment on SK-MEL-5 melanoma is 81.6%; in the experiment with UACC-62 melanoma, 69.1%; with LOX IMVI melanoma, 88.9%; in the experiment on SK-MEL-28 melanoma, 106%.
For `C/C(=N\Nc1ccc(S(N)(=O)=O)cc1)c1cnn(-c2cc(=O)[nH]c3ccc(Br)cc23)c1C`, the growth in the experiment on HCT-15 colon is 91.2%; with HT29 colon it was 98.8%; in the experiment with SNB-75 CNS it was 22%; in the experiment on SNB-19 CNS it was 46%; in the experiment with U251 CNS, 37.9%; in the experiment on PC-3 prostate, 58.3%. In addition, the growth with SK-MEL-5 melanoma is 55%; with UACC-62 melanoma, 11.4%; in the experiment with LOX IMVI melanoma it was 38.2%; with SK-MEL-28 melanoma, 34.7%.
Take `COc1cc(C2CC(c3ccc(C(F)(F)F)cc3)=Nc3c(N)nc(N)nc3N2)ccc1Oc1nc(Nc2ccc(F)cc2)nc(N(C)C)n1` (stereo not given): the growth in the experiment on HCT-15 colon was 18.5%; with HT29 colon, 3.28% (active); in the experiment with SNB-75 CNS it was 46.6%; in the experiment with SNB-19 CNS it was 49.3%; in the experiment on U251 CNS it was 41.4%; with PC-3 prostate, 30.7%. For the same compound, the growth with SK-MEL-5 melanoma was 23.9%; in the experiment with UACC-62 melanoma it was 86.3%; with LOX IMVI melanoma it was -17.6% (active); in the experiment on SK-MEL-28 melanoma it was 71.5%.
In the case of `CC(C)(C)OC(=O)N1C/C(=C\c2ccc(F)cc2)C(=O)/C(=C/c2ccc(F)cc2)C1`, the growth with HCT-15 colon is -61% (active); in the experiment on HT29 colon it was -87.2% (active); in the experiment with SNB-75 CNS, 13.2%; in the experiment on SNB-19 CNS it was -89.6% (active); in the experiment with U251 CNS, -100% (active); in the experiment with PC-3 prostate it was -31.1% (active). Moreover, the growth in the experiment on SK-MEL-5 melanoma is -92.3% (active); with UACC-62 melanoma, -96.1% (active); in the experiment on LOX IMVI melanoma it was -100% (active); with SK-MEL-28 melanoma, -95.9% (active).
